Compound activity deposited in PubChem BioAssay by Broad Institute.
Shh pathway inh = Sonic Hedgehog pathway inhibition | Shh-LIGHT2 Gli-luciferase reporter, 30 h | inhibition, % (concentration not given with the values) | hit rate 2.1% among 22,000 | AID 2313;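 active = mean inhibition across valid replicates above about 65%, limit read from the data; inconclusive = mean under the limit, yet half or more replicates past it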;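 also: pathway switched on by Shh-conditioned medium diluted 1 in 25 in low serum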
PD-1 reversal = reversal of PD-1 mediated T-cell inhibition; primary human CD4 T cells, PD-L1 beads, CellTiter-Glo 96 h; activation, % (test concentration not listed); 29,000 tested, under 10 active; call rule not given here;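 also: 0% = median vehicle wells and 100% = positive control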
YB-1 expression = YB-1 expression inhibition | U2OS, qRT-PCR YB-1 vs CDIP delta delta Cp, 16 h; hits give high values; zero = DMSO, each unit about twofold | delta delta Cp (YB-1 minus CDIP) (test concentration not listed) | hit rate 0.37% among 30,000;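 active = delta delta Cp rounded down to an integer at or above 3, about 3 SD of DMSO wells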;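 also: higher means less YB-1 transcript or more CDIP transcript relative to DMSO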
MITF inh = blocks MITF activity; TRPM1 promoter luciferase, luminescence, 24 h; inhibition, % (no concentration beside the values); hit rate 0.28% among 37,000; in the data active = inhibition above about 85%; inconclusive = no clear call, values can overlap the other calls; inactive = below about 68%;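 also: human melanocyte line stably carrying TRPM1 promoter luciferase reporter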
NOMO-1 viab = STK33 inhibitor candidate reducing NOMO-1 cell viability; NOMO-1 AML viability, CellTiter-Glo luminescence, 72 h; inhibition, % (concentration not given with the values); hit rate 7.5% among 37,000; in the data active = inhibition above about 80%; inconclusive = no clear call, values can overlap the other calls
Starred values were filed as active, the others as inactive; ? = inconclusive; · = no result given. An excerpt weighted towards active compounds, which were near 7.4% of everything screened.

SMILES	Shh pathway inh	PD-1 reversal	YB-1 expression	MITF inh	NOMO-1 viab
C[C@@H]1CN([C@H](C)CO)C(=O)c2cccc(NC(=O)c3cnccn3)c2O[C@@H]1CN(C)Cc1ccc(Cl)c(Cl)c1	34.1	-1.9	-0.52	-5.9	35.1
CC(C)=CCc1c(O)cc(O)c2c(=O)cc(-c3ccc(O)cc3)oc12	42.1	-2.1	-0.898	17.9	93.9*
COc1ccc(S(=O)(=O)Nc2cccc3c2O[C@@H](CN(C)C(=O)NC(C)C)[C@H](C)CN([C@H](C)CO)C3=O)cc1	25.7	1.4	-0.476	4.6	15.2
C[C@@H]1CN([C@@H](C)CO)C(=O)c2cc(NC(=O)Nc3ccccc3)ccc2O[C@@H]1CN(C)Cc1ccc(-c2ccccc2)cc1	·	-4.9	0.626	-3.3	113.8*
C[C@@H]1CN([C@H](C)CO)C(=O)Cc2cc(NC(=O)C3CCCCC3)ccc2O[C@@H]1CN(C)C(=O)Nc1cccc2ccccc12	0.0	-2.4	·	-0.3	27.8
Cc1ccc(S(=O)(=O)Nc2ccc3c(c2)C(=O)N([C@@H](C)CO)C[C@@H](C)[C@@H](CN(C)C(=O)Nc2ccc(F)cc2)O3)cc1	-5.1	-0.2	0.366	-2.5	19.8
COC(=O)N(C)C[C@H]1OCc2cnnn2CCCC(=O)N([C@H](C)CO)C[C@@H]1C	·	·	0.0731	·	·
C[C@H](CO)N1C[C@H](C)[C@@H](CN(C)Cc2ccccc2)Oc2c(NC(=O)C3CCCCC3)cccc2C1=O	38.5	-3.0	-0.769	17.8	63.0
C[C@@H]1CN([C@H](C)CO)C(=O)Cc2cc(NC(=O)Nc3ccc(C(F)(F)F)cc3)ccc2O[C@@H]1CN(C)S(=O)(=O)c1ccc(Cl)cc1	-2.5	0.1	0.117	16.0	15.5
C[C@H](CO)N1C[C@H](C)[C@H](CN(C)Cc2ccccc2)Oc2ccc(NC(=O)Nc3ccc(C(F)(F)F)cc3)cc2CC1=O	6.5	0.1	0.0442	-1.4	?
C[C@@H]1CN([C@H](C)CO)C(=O)c2cccc(NC(=O)Nc3ccccc3)c2O[C@@H]1CN(C)CC1CCCCC1	6.7	1.0	0.383	6.2	10.7
O=C(NCc1nc2ccccc2[nH]1)c1c(F)c(F)c(F)c(F)c1F	·	-7.1	·	21.5	20.3
C[C@@H]1CN([C@@H](C)CO)C(=O)c2cccc(NC(=O)Nc3ccc(F)cc3)c2O[C@@H]1CN(C)S(=O)(=O)c1ccc(F)cc1	-7.1	·	-0.242	49.3	84.9*
O=C(CCCCCC(=O)Nc1ccccc1O)N/N=C\c1ccncc1Br	·	·	0.327	·	·
C[C@@H]1CN([C@H](C)CO)C(=O)Cc2cc(NC(=O)Cc3cn(C)c4ccccc34)ccc2O[C@H]1CN(C)Cc1ccc(Oc2ccccc2)cc1	-7.3	1.1	-0.263	16.8	67.7
Cc1noc(C)c1S(=O)(=O)Nc1ccc2c(c1)C(=O)N([C@@H](C)CO)C[C@H](C)[C@H](CN(C)S(=O)(=O)c1ccccc1)O2	5.2	-1.7	-0.335	-6.0	-10.6
C[C@H]1CN([C@@H](C)CO)C(=O)c2cc(NC(=O)Nc3ccc(C(F)(F)F)cc3)ccc2O[C@@H]1CN(C)S(=O)(=O)c1cccs1	·	·	0.151	66.8	93.9*
COc1ccc(OC2OC(COC3OCC(O)C(O)C3O)C(O)C(O)C2O)cc1OC (centres undefined)	-12.6	1.9	-0.485	-19.5	4.3
Cn1c(/C=C/C=C/N2CCCC2)nc2ccccc2c1=O	-3.3	-1.5	-0.407	-13.4	120.5*
CCN1C(=O)c2cccc3c(S(=O)(=O)Nc4ccccc4)ccc1c23	·	-1.1	-0.15	24.2	104.8*
O=C(O)COc1cccc(NC(=O)c2ccc(-c3ccccc3)cc2)c1	·	1.4	·	20.6	-13.5
C[C@@H]1CN([C@@H](C)CO)C(=O)c2cccc(NC(=O)Nc3ccc4c(c3)OCO4)c2O[C@@H]1CN(C)Cc1ccc(Cl)c(Cl)c1	20.4	-0.7	-0.497	-21.9	55.8
C[C@H]1CC[C@@H]2[C@@H](C(=O)c3c(O)c([C@]4(O)CC[C@@H](O)[C@H]5O[C@H]54)c[nH]c3=O)[C@@H](C)C=C[C@H]2C1	95.9*	-21.7	-0.357	74.3	121.1*
O=C(COC(=O)C1CC=CCC1C(=O)OCC(=O)c1ccc(Cl)cc1)c1ccc(Cl)cc1 (centres undefined)	·	-1.6	-0.0338	4.4	44.6
CC1C[C@@]23CC4C(C)(C)[C@@]5(C[C@]4(CN2C1=O)N(C)C3=O)C(=O)Nc1c5ccc2c1C(=O)CC(C)(C)O2 (some centres undefined)	7.5	-0.4	-0.183	9.5	118.3*
SMILES	Shh pathway inh	PD-1 reversal	YB-1 expression	MITF inh	NOMO-1 viab
COc1ccc(NC(=O)N(C)C[C@@H]2Oc3c(NC(=O)C4CCCCC4)cccc3C(=O)N([C@@H](C)CO)C[C@@H]2C)cc1	19.3	2.9	-0.439	3.7	20.4
NCc1cn[nH]c1-c1ccccc1	20.4	0.2	0.278	12.3	25.8
C[C@H]1CN([C@@H](C)CO)C(=O)Cc2cc(N(C)C)ccc2O[C@H]1CN(C)Cc1ccc(C(=O)Nc2ccccc2N)cc1	·	-0.6	-0.136	31.3	140.9*
Cc1ccc(S(=O)(=O)N(C)/N=C/c2cccc(Br)c2)cc1	9.8	0.3	-5.16	17.6	42.1
COc1cc2cc(Oc3ccc4ccc(=O)oc4c3)c(=O)oc2cc1OC1OC(COC(=O)CC(C)(O)CC(=O)O)C(O)C(O)C1O (centres undefined)	16.0	-0.6	1.12	-3.8	4.5
COc1ccc(NC(=O)Nc2ccc3c(c2)CC(=O)N([C@@H](C)CO)C[C@@H](C)[C@@H](CN(C)S(=O)(=O)c2ccc(C)cc2)O3)cc1	34.7	-0.5	0.197	-5.6	12.2
C[C@@H]1CN([C@H](C)CO)C(=O)c2cccc(NC(=O)C3CCCCC3)c2O[C@@H]1CN(C)Cc1ccc(-c2ccccc2)cc1	-13.3	-5.2	-0.523	22.6	109.7*
COc1ccc(S(=O)(=O)N(C)C[C@H]2Oc3c(NC(=O)c4nc5ccccc5s4)cccc3C(=O)N([C@@H](C)CO)C[C@H]2C)cc1	-16.8	·	7.87*	1.1	61.4
S=C(c1nc2ccccc2[nH]1)N1CCOCC1	1.9	-0.4	5.19*	-8.8	16.6
C[C@H]1CN([C@@H](C)CO)C(=O)Cc2cc(NC(=O)Nc3ccc(C(F)(F)F)cc3)ccc2O[C@H]1CN(C)Cc1ccccc1	3.7	·	-0.0507	39.1	84.5*
O=C(Nc1cnn(C23CC4CC(CC(C4)C2)C3)c1)C1CC(c2ccc(Cl)c(Cl)c2)=NO1 (centres undefined)	·	·	·	-3.3	19.9
C[C@H](CO)N1C[C@H](C)[C@@H](CN(C)CC2CCCCC2)Oc2ccc(NC(=O)CCCCCC(=O)Nc3ccccc3N)cc2C1=O	·	1.2	0.682	-3.9	25.9
CSCCC(Nc1ncnc2sc3c(c12)CCCC3)C(=O)O (centres undefined)	·	·	·	-11.8	-4.6
O=C(CCCCCC(=O)Nc1ccccc1O)N/N=C/C=C/c1ccccc1	·	·	-1.39	·	·
Cc1ccc(S(=O)(=O)c2c(C)nn(C(C)(C)C)c2OC(=O)c2ccccc2C(F)(F)F)cc1	·	-2.8	·	7.2	61.3
C=CCN1CCc2c(cc(O)c(O)c2Cl)C(c2ccccc2)C1 (centres undefined)	?	·	-0.00444	3.4	117.1*
